KCNQ2 inh = rat KCNQ2 potassium channel inhibitors, primary screen, cell-based, CHO-K1, FluxOR thallium flux, B-score. 310,000 tested, 1.1% active. Potassium voltage-gated channel subfamily KQT member 2 (Rattus norvegicus), O88943. 20 min; active compounds read low. B-score at 10 µM;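 active means fluorescence ratio B-score at most minus 3 library SDs, with starting brightness B-score within 2 library SDs, cut at about -5.5 in these data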
KCNQ2 pot = potentiators of rat KCNQ2 potassium channel; Potassium voltage-gated channel subfamily KQT member 2 (Rattus norvegicus), O88943; CHO-K1 KCNQ2, FluxOR thallium flux fluorescence; active compounds read high; B-score at 10 µM; 310,000 tested, 0.54% active; AID 2239, 2010;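 active means fluorescence ratio B-score at least 3 SD of library B-scores, with initial fluorescence B-score within 3 of them, cut at about 5.3 in these data; same plate scores as AID 2156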;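 further: B-score of peak minus minimum over baseline fluorescence ratio after K+ and Tl+ stimulus; positive B-score means potentiation of KCNQ2 with more thallium influx and brighter signal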
Kir21 confirm = mouse Kir2.1 channel blockers, retest, confirmation, cell-based, FluxOR thallium flux, duplicate | shares compounds with KCNQ2 pot | Kir2.1-expressing cells, FluxOR thallium flux fluorescence; active compounds read low | Tl flux remaining, % of negative control (active compounds read low), % at 10 µM | 2,300 tested, 41% active;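 active means Primary-screen hit whose thallium flux fell at least 3 control SD below untreated wells in both duplicates, with normal baseline fluorescence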;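 further: 0% = blank wells without stimulus and 100% = stimulated no-compound controls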
HEK293 Tl flux = parental HEK293 activity in Kir2.1 inhibitor counter-screen; parental HEK293 cells, FluxOR thallium flux fluorescence; 0% = unstimulated blank wells; 2,300 tested, 19% active; AID 2105; shares compounds with KCNQ2 pot; FluxOR signal as % of negative control (100 = no effect), % at 10 µM;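 active means dye signal at least 3 control SD above or below untreated wells in both duplicates, raw fluorescence within 3, either direction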;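 further: percent is based on the flux ratio of peak minus minimum fluorescence over baseline F0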
CHO-K1 Tl ctr = nonspecific thallium flux increase in parental CHO-K1, confirmation, counter-screen for KCNQ2 potentiator project, cell-based, FluxOR thallium flux, duplicate. activity increase over 3SD of controls, % at 10 µM. AID 2282, 2010. parental CHO-K1 cells, FluxOR thallium flux fluorescence; zero = vehicle mean+3SD, 100% = vehicle-minus-blank window. shares compounds with KCNQ2 pot. 1,200 tested, 43% active;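 active means signal rise of at least 3 SD above the untreated control mean, in both duplicate wells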;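 further: counter screen of KCNQ2 potentiator hits so any rise reflects channel-independent effects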
KCNQ1 sel pot = human KCNQ1 channel potentiation off-target, confirmation, selectivity assay for KCNQ2 potentiator project, cell-based, CHO, FluxOR thallium flux; shares compounds with KCNQ2 pot; CHO KCNQ1 stable, FluxOR thallium flux fluorescence; beyond 3SD, as % of vehicle-control signal; activation over 3SD threshold, % at 10 µM; 1,200 tested, 28% active;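 active means fluorescence ratio rise of at least 3 SD of vehicle wells above their mean, in both replicate wells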;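 further: 0% = vehicle mean plus 3 SD and 100% = vehicle minus unstimulated blank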
KCNQ2 pot conf = rat KCNQ2 channel potentiators, confirmation, cell-based, CHO, FluxOR thallium flux, duplicate; AID 2287, 2010; potentiation, less the hit threshold, % at 10 µM; shares compounds with KCNQ2 pot; CHO-KCNQ2 cells, FluxOR thallium flux fluorescence; 1,200 tested, 68% active;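 active means fluorescence ratio rising 3 SD or more over the vehicle control mean in both replicates, plus primary screen hit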;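 further: peak minus minimum thallium fluorescence divided by baseline after K/Tl stimulus; 0% = vehicle mean plus 3 SD and 100% = vehicle minus unstimulated blank difference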
Kir21 spec = mouse Kir2.1 channel activation off-target, confirmation, selectivity assay for KCNQ2 potentiator project, cell-based, HEK293, FluxOR thallium flux; activity over 3SD threshold, % at 10 µM; shares compounds with KCNQ2 pot; 1,200 tested, 2% active; HEK293 Kir2.1, FluxOR thallium flux fluorescence;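 active means fluorescence ratio rise of at least 3 SD above the vehicle-control mean, seen in both replicates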;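 further: 0% = vehicle mean plus 3 SD and 100% = vehicle minus no-stimulus blank window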
KCNQ2 W236L MoA = potentiators of retigabine-insensitive KCNQ2 W236L, mechanism study for KCNQ2 potentiator project, cell-based, rat KCNQ2 W236L, CHO, automated patch clamp. shares compounds with KCNQ2 pot. automated patch clamp current. current increase over 3SD of negative controls (%), active compounds read high, % at 25 µM. 940 tested, 10% active. AID 2558, 2010;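 active means current increase at least 3 SD of the untreated controls above them in both duplicate recordings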
Target sequence (O88943 whole entry W236L, looked up): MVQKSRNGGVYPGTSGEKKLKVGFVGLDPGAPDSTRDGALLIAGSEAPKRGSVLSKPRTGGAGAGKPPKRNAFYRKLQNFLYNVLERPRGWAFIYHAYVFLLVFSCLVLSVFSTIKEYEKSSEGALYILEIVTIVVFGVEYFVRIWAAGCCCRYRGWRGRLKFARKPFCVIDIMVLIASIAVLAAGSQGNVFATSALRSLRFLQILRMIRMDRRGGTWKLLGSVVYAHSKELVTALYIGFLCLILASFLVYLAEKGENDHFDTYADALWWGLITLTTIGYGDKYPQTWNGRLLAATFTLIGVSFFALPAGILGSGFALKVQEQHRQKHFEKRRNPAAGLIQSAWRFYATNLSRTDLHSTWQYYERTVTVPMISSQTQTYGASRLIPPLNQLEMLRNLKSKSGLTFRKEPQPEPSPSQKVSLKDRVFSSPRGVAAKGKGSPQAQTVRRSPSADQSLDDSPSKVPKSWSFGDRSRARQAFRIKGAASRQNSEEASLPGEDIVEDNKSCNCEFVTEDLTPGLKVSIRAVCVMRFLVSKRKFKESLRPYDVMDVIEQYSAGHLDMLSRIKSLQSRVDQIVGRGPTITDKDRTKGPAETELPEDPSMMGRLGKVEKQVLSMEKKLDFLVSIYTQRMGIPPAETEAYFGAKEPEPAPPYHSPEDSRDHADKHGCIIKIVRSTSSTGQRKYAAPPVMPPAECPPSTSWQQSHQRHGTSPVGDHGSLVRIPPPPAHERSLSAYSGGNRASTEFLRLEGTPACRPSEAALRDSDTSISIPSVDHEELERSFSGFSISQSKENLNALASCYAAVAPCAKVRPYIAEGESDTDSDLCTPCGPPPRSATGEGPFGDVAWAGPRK
* = called active by the depositor; i = inactive; nt = not tested or not shown. A selection: hits, their analogues and other compounds. The true share with any hit is near 1.6%.

SMILES | KCNQ2 inh | KCNQ2 pot | Kir21 confirm | HEK293 Tl flux | others
COc1ccc(C(=O)CCS(=O)(=O)c2ccc(F)cc2)cc1OC | i | 6.6* | i | i | CHO-K1 Tl ctr=36*;KCNQ1 sel pot=60*;KCNQ2 pot conf=24*;Kir21 spec=-52;KCNQ2 W236L MoA=6.0%*
C=CCn1c(=S)[nH]c2scc(-c3ccc(C)o3)c2c1=O | i | 16* | i | 384%* | CHO-K1 Tl ctr=4.1*;KCNQ1 sel pot=-13;KCNQ2 pot conf=46*;Kir21 spec=-21;KCNQ2 W236L MoA=i
Cc1ccccc1OCC(=O)NCCNC(=O)c1ccccn1 | i | nt | nt | nt
CCCCOCCCNc1ncnc2c1[nH]c1ccccc12 | i | nt | 44%* | i
COc1ccc(C2=NN(C(=O)CSc3ncccn3)C(c3ccc(C)cc3)C2)cc1 (stereo not drawn) | i | 1.9 | nt | nt
COc1ccc(N2CCN(Cc3cc(=O)c(OCC(=O)NC4CCCC4)co3)CC2)cc1 | i | nt | nt | nt
CC(C)(C)c1cc(/C=N/NC(=O)C[n+]2ccccc2)cc(C(C)(C)C)c1O | i | nt | nt | nt
Cc1nn(C(=O)CCCC(=O)NCc2ccccc2)c2ccccc12 | i | nt | nt | nt
O=C(CN1CCN(Cc2ccccc2)CC1)N1CCCc2ccccc21 | i | 0.64 | nt | nt
CCCc1cc(=O)[nH]c(Nc2ccc(Cl)cc2)n1 | i | nt | nt | nt
COc1ccc(C)cc1Nc1n[n+](-c2ccccc2)c(-c2ccc(OC)c(OC)c2OC)s1 | i | nt | nt | nt
COc1cc(NC(=S)NCc2cccnc2)cc(OC)c1OC | i | 0.03 | nt | nt
COc1ccc(CCNCc2c(OC)ccc3ccccc23)cc1OC | i | 0.43 | nt | nt
COCCNC(=O)C(c1ccc(C)cc1)N(Cc1cccs1)C(=O)CCC(=O)Nc1ccccn1 (stereo not drawn) | i | 1.9 | nt | nt
Cc1nonc1CC(=O)NC1CCCc2c1cnn2-c1ccc(F)cc1F (stereo not drawn) | i | nt | nt | nt
CCCCOc1ccc(C(=O)N2CCN(CC(=O)Nc3ccc(C)cc3)CC2)cc1OC | i | 0.13 | nt | nt
Cc1cc(C)c(NC(=O)C(C)c2cccc(C(=O)c3ccccc3)c2)c(C)c1 (stereo not drawn) | i | 23* | i | i | CHO-K1 Tl ctr=54*;KCNQ1 sel pot=-9;KCNQ2 pot conf=54*;Kir21 spec=-31;KCNQ2 W236L MoA=i
c1ccc(CCNc2ccnc3cc4ccccc4cc23)cc1 | i | 0.82 | i | i
CN(C)CCCn1c(NC(=O)C2CCCCC2)nc2ccccc21 | i | 0.81 | nt | nt
Nc1ncnc2c1cnn2-c1ccccc1 | i | 1.2 | nt | nt
CCN(C(=O)C(C)OC(=O)CCCNC(=O)c1ccc(Cl)cc1)c1ccccc1 (stereo not drawn) | i | 0.53 | nt | nt
Cc1c(/C=N/NC(=O)c2cc(Br)ccc2O)c(=O)n(C)c(=O)n1C | i | nt | nt | nt
CCCc1nc(SCC(=O)Nc2ccccc2)c2c(=O)n(C)c(=O)n(C)c2n1 | i | 1.5 | nt | nt
CCCCCCC1(C)NC(=S)N(c2ccccc2)N1 (stereo not drawn) | i | nt | nt | nt
O=C(CSc1nc(O)cc(=O)n1-c1ccccc1)Nc1ccc2c3c(cccc13)CC2 | i | 3.3 | nt | nt
SMILES | KCNQ2 inh | KCNQ2 pot | Kir21 confirm | HEK293 Tl flux | others
CCCc1c(C(=O)N/N=C/c2ccco2)nnn1-c1nonc1N | i | 1.6 | nt | nt
CC(C)OC(=O)c1c(NS(=O)(=O)c2ccccc2)sc2c1CCCC2 | i | 2.2 | i | i
O=C(Cc1nc2ccccc2[nH]1)c1ccc(Cl)cc1 | i | nt | nt | nt
CC(NC(=O)NC12CC3CC(CC(C3)C1)C2)c1ccc2c(c1)OCO2 (stereo not drawn) | i | 15* | i | i | CHO-K1 Tl ctr=28*;KCNQ1 sel pot=-18;KCNQ2 pot conf=56*;Kir21 spec=-39;KCNQ2 W236L MoA=i
CCOC(=O)c1c(NS(=O)(=O)c2ccc(Br)cc2)sc2c1CCC2 | i | 18* | i | 255%* | CHO-K1 Tl ctr=41*;KCNQ1 sel pot=87*;KCNQ2 pot conf=59*;Kir21 spec=-26;KCNQ2 W236L MoA=i
Cc1ccc(OCCNCc2ccccc2)c(C)c1 | i | nt | nt | nt
COc1ccc(C(CCNCc2ccc(OC(C)C)cc2)c2ccccc2OC)cc1 (stereo not drawn) | -6.5* | -6.5 | 29%* | i
Cn1c(=S)[nH]c2scc(-c3cccs3)c2c1=O | i | 19* | i | 465%* | CHO-K1 Tl ctr=119*;KCNQ1 sel pot=-12;KCNQ2 pot conf=88*;Kir21 spec=-2;KCNQ2 W236L MoA=i
COc1ccc(CNCC(O)COc2ccc(C(C)(C)c3ccccc3)cc2)cc1 (stereo not drawn) | i | nt | 41%* | 65%*
O=C(CCC1CCCCC1)NNC(=O)NC12CC3CC(CC(C3)C1)C2 | i | 9.3* | i | i | CHO-K1 Tl ctr=-22;KCNQ1 sel pot=-62;KCNQ2 pot conf=12*;Kir21 spec=-32;KCNQ2 W236L MoA=i
Cc1cc(C)c2cc(C#N)c(N3CCCN(C(=S)NCCCN(C)C)CC3)nc2c1 | i | nt | 50%* | i
COc1cc(OC)c(NS(=O)(=O)c2cc3[nH]c(=O)c(=O)[nH]c3cc2C)cc1Cl | i | nt | nt | nt
CCOc1cnn(-c2cc(Oc3ccc(C)cc3)ncn2)c(=O)c1Cl | i | 0.83 | nt | nt
COc1ccc(CCN(C)C(=O)Cc2ccc(-c3ccccc3)cc2)cc1OC | i | nt | nt | nt
COc1ccc(OCC(=O)N/N=C2\CCCc3ccccc32)cc1 | i | nt | nt | nt
Cc1nc(C)c(-c2csc(Nc3ccccn3)n2)s1 | i | 5.7* | i | i | CHO-K1 Tl ctr=-14;KCNQ1 sel pot=15*;KCNQ2 pot conf=26*;Kir21 spec=-28;KCNQ2 W236L MoA=40%*
Cc1cc(Br)c(NC(=O)COC(=O)C2CC2C)c(Br)c1 (stereo not drawn) | i | 3.5 | nt | nt
CCOC(=O)c1c(-c2cccs2)csc1NC(C)=O | i | nt | nt | nt
Cc1ccc(C)c(CSCc2nc3ccccc3[nH]2)c1 | i | nt | 74%* | i
CCCN1CCC(NC23CC4CC(CC(C4)C2)C3)CC1 | i | 0.34 | 54%* | i
